Screening results deposited in PubChem BioAssay by National Center for Advancing Translational Sciences (NCATS).
Most compounds without a hit are left out; they make up all but 11% or so of the library.
NPR1 antag: human Npr1 receptor antagonism. 76,000 tested, 1.6% active. HEK293 hNpr1 GloSensor cGMP, ANP-stimulated luminescence. Potency, µM (series often up to 46.3 µM), usual class: inhibitors; calls by dose curve; note: nearly all actives have a fitted effect of over 60% in size
Target sequence (P16066 whole entry, looked up): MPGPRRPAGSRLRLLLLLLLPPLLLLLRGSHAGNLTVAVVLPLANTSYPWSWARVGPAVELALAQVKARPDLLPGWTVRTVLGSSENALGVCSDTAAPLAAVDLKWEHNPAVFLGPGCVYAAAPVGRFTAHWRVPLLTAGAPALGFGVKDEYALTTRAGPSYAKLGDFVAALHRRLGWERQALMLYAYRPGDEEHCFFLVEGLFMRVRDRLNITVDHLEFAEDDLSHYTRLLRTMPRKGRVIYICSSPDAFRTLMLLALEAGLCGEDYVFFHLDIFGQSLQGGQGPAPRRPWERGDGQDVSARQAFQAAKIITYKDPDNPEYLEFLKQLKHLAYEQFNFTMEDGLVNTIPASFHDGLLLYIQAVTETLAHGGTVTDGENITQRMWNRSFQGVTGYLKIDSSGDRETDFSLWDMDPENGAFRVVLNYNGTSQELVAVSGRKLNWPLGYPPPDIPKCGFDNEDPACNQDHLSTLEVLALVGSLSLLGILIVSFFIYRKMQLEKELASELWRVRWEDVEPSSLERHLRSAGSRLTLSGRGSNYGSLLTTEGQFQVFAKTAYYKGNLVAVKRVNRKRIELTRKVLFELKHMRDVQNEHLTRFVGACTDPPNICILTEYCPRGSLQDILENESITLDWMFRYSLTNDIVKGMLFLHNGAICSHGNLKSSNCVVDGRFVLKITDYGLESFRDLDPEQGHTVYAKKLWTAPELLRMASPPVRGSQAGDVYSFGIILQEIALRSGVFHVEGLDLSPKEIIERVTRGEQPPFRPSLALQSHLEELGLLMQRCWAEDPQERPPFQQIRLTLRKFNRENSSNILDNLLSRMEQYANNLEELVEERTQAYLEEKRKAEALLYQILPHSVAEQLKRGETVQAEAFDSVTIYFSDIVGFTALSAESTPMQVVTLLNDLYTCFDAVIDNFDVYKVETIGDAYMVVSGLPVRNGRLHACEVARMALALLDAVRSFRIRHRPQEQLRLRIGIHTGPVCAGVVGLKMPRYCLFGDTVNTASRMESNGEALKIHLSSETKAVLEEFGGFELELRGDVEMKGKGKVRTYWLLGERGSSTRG
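HEK293 cells stably expressing human Npr1 and cGMP GloSensor pGS-40F, loaded 2 h with 2% GloSensor reagent, given compound 30 min at room temperature. Luminescence read before and 20 min after 0.1 nM hNppA.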
HEK cytotox: cytotoxic compounds in HEK 293 cells. Potency, µM (highest dose often 115 µM), most hits filed as inhibitors. HEK 293 viability, ATP luminescence (CellTiter-Glo), 48-72 h. 94,000 tested, 6.6% active. AID 1345083; note: nearly all actives have a fitted effect of over 60% in size
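Cells seeded first (HEK 293, 250 cells/well), then compound added by pintool. Incubation ran 48 or 72 hr at 37 degree Celsius. CellTiter-Glo was added and luminescence imaged after 10 min at room temperature.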
NIH3T3 tox: kills NIH 3T3 cells | NIH 3T3 viability, CellTiter-Glo ATP luminescence, 48-72 h | Potency, µM (highest dose often 96.7 µM), hits mostly inhibitors | 94,000 tested, 4.3% active | AID 1345082; note: nearly all actives have a fitted effect of over 55% in size
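Cytotoxicity was measured by CellTiter-Glo ATP luminescence after 48 or 72 h compound exposure at 37 °C. Mouse NIH 3T3 fibroblasts were seeded at 400 cells/well and dosed by 23 nL pin transfer.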
Luciferase inh: inhibitors of firefly (Photinus pyralis) luciferase | purified P. pyralis luciferase, luminescence, biochemical | Potency, µM (top dose mostly 115 µM), hits mostly inhibitors | AID 1347043 | P08659 | 76,000 tested, 2.5% active; note: nearly all actives have a fitted effect of over 65% in size
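Cell-free enzyme assay, 10nM P. pyralis luciferase, luciferin and ATP each at 10uM. Inhibition profiled over a 6-point titration, read as luminescence.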
Of the large screens only hits and unclear results are named; the others gave an inactive call; ! = not confirmed by another sample. Unless noted, calls come from the whole dose curve; as a rule, active = well fitted curve in the direction sought with a large enough effect; inconclusive = small, poorly fitted or top-dose-only effect, or another doubt; inactive = no such curve, though single readings can be large; an effect the other way counts as inactive or inconclusive.

COc1ccccc1C(=O)NC[C@H]1Cn2c(-c3ccc(Cl)cc3)cnc2CO1	NPR1 antag inconclusive, HEK cytotox 12.6µM, NIH3T3 tox 10µM
C=CCN1C[C@@H]2C[C@@H](C(N)=O)N(C(=O)c3ccc(Cl)cc3)c3cccc(c32)C1=O	NIH3T3 tox inconclusive (no result: NPR1 antag, Luciferase inh)
COc1cc(F)ccc1-c1cc(C(=O)NCCc2cnc[nH]2)c2c(c1)N(C)CCO2	HEK cytotox inconclusive, NIH3T3 tox 100µM
CC1Oc2ccc(NC(=O)c3ccc(F)cc3)cc2CN(Cc2ccccc2Cl)C1=O (stereo not drawn)	HEK cytotox inconclusive, NIH3T3 tox inconclusive
COc1ccc(-n2nc(C3CCN(Cc4ccc(C(F)(F)F)cc4)CC3)[nH]c2=O)cc1	NPR1 antag inconclusive, HEK cytotox 32µM!, NIH3T3 tox inconclusive
COc1ccc(-c2onc(C)c2C(=O)NCc2ccccc2)cc1	HEK cytotox inconclusive, NIH3T3 tox inconclusive
O=C1COc2ccc(-c3cc(F)cc(F)c3)nc2CN1Cc1ccccc1	HEK cytotox inconclusive, NIH3T3 tox inconclusive
CC(C)(C(=O)N1CCN(Cc2ccccc2)CC(O)C1)c1ccccc1 (stereo not drawn)	none
COc1ccccc1-c1ccc2ncc(Nc3ccnc(N4CCOCC4)c3)n2n1	HEK cytotox inconclusive, NIH3T3 tox inconclusive
CNC(=O)c1cc(C2CC2)nc2c1c(C1CCCN1C(=O)C1CCCC1)nn2C (stereo not drawn)	none (no result: NPR1 antag, Luciferase inh)
COc1ccc(C(CC(=O)N2CCCCC2)c2c[nH]c3ccccc23)cc1OC (stereo not drawn)	none
Cc1noc2nc(C(C)C)cc(C(=O)NC3CCCc4c3[nH]c3c(Cl)cccc43)c12 (stereo not drawn)	HEK cytotox 35µM, NIH3T3 tox inconclusive
CCN1c2cc(C(=O)Nc3ccc(OC)cc3)ccc2C(=O)N2CCCCC21 (stereo not drawn)	HEK cytotox inconclusive, NIH3T3 tox inconclusive
Cn1ncc2c(C(=O)Nc3cccnc3)cc(-c3ccccc3C(F)(F)F)nc21	none (no result: NPR1 antag, Luciferase inh)
CNC(=O)[C@@H]1C[C@@H](n2cc(CNC(=O)Nc3ccc(Cl)cc3C)nn2)CN1	HEK cytotox 35µM
CCOC(=O)CN1C(=O)CCN(C(=O)NC2CCCC2)CC(OC)c2ccccc21 (stereo not drawn)	NIH3T3 tox inconclusive (no result: NPR1 antag, Luciferase inh)
COc1ccc(C(=O)Nc2nc3c(s2)C[C@@H]2[C@](C)(CO)[C@H](O)CC[C@@]2(C)[C@@H]3CC(=O)NC(C)C)cc1	none
Cn1cnnc1-c1nn(C)c2c1CN(C(=O)CCc1nc3ccccc3s1)CC2	none (no result: NPR1 antag, Luciferase inh)
Oc1ccc(NCCN2CCCC2)cc1	HEK cytotox inconclusive, NIH3T3 tox 44.7µM (no result: NPR1 antag, Luciferase inh)
COc1ccc(-c2cnc([C@@H]3COCCN3Cc3ccccc3)[nH]2)cc1	HEK cytotox inconclusive, NIH3T3 tox inconclusive
CC(C)N1C[C@@H](CO)[C@H](c2nc(-c3cccnc3)no2)C1	HEK cytotox inconclusive, Luciferase inh 20µM
Cc1cc(=O)n(CC(=O)Nc2ccc(Br)cc2)c(N2CCc3ccccc3C2)n1	HEK cytotox 89µM, NIH3T3 tox inconclusive
CC(=O)c1ccc(NC(=O)O[C@@H]2CO[C@H]3[C@@H]2OC[C@@H]3NC(=O)Nc2ccc(Oc3ccccc3)cc2)cc1	NPR1 antag inconclusive, HEK cytotox 32µM, NIH3T3 tox inconclusive
CCc1cccc(NC(=O)C2CCc3ncc(-c4ccsc4)n3C2)c1 (stereo not drawn)	HEK cytotox 44.7µM, NIH3T3 tox inconclusive
COc1cc(F)cc(-c2ccc(COc3ccc4c(cnn4CCC(=O)O)c3)cc2)c1	HEK cytotox inconclusive, NIH3T3 tox inconclusive, Luciferase inh inconclusive
CN1CCC2(C1)CN(Cc1ccccc1)c1ccc(C(=O)Nc3ccc(F)cc3)cc12 (stereo not drawn)	HEK cytotox 40µM, NIH3T3 tox 25µM
COc1ccc(-c2noc([C@@H]3C[C@@H](O)CN3Cc3ccccn3)n2)cc1	NPR1 antag inconclusive, HEK cytotox inconclusive, NIH3T3 tox 35.5µM, Luciferase inh inconclusive
COc1ccc(NC(=O)c2cc(-c3ccc(C(F)(F)F)cc3)nc3c2cnn3C)cc1OC	none (no result: NPR1 antag, Luciferase inh)
COc1cccc(-c2cnc3[nH]cc(CC(=O)NCc4cccnc4)c3c2)c1	NPR1 antag inconclusive, HEK cytotox inconclusive, NIH3T3 tox inconclusive
Cc1nn2c(c1-c1ccccc1OCc1ccccc1)N(Cc1cccnc1)CCC2	HEK cytotox 63.1µM, NIH3T3 tox inconclusive
c1ccc(N2CCN(c3cc4c(cn3)CN(Cc3ccncc3)CCN4)CC2)nc1	NPR1 antag inconclusive, HEK cytotox 79µM
CCCCNC(=O)c1cccc2c1CCN2S(=O)(=O)c1ccccc1	HEK cytotox inconclusive, NIH3T3 tox inconclusive
CCc1ccc(CNC(=O)C2CCN(C(=O)c3ncn4c3COC(c3ccccc3)C4)CC2)cc1 (stereo not drawn)	Luciferase inh 35µM
O=C(NCC1CCCCC1)c1nc2sccn2c1-c1ccccc1	HEK cytotox inconclusive, NIH3T3 tox 28µM (no result: NPR1 antag, Luciferase inh)
O=C(NC1CCN(c2ccc3nnc(C4CC4)n3n2)C1)c1cccc(Cl)c1 (stereo not drawn)	none (no result: NPR1 antag, Luciferase inh)
CCC1=Nc2cc(C(=O)NCCC(C)C)ccc2Sc2ccc(Br)cc21	HEK cytotox inconclusive, NIH3T3 tox inconclusive
COc1cccc(CCC2CCCN(C(=O)c3ccsc3)C2)c1 (stereo not drawn)	HEK cytotox inconclusive, NIH3T3 tox inconclusive
COCCN1CCCC[C@]2(C[C@H](C(=O)O)[C@H](c3ccco3)N2C(=O)CC(C)(C)C)C1=O	NIH3T3 tox inconclusive (no result: NPR1 antag, Luciferase inh)
O=C(NCC1CCCCCC1)[C@@H]1CCCN1c1nccc(Nc2ccccc2Cl)n1	HEK cytotox 25µM, NIH3T3 tox 32µM (no result: NPR1 antag, Luciferase inh)
Cc1cccc(-c2cccc(CN3CCC(NC(=O)c4ccc(Cl)cc4)CC3)c2)c1	none (no result: NPR1 antag, Luciferase inh)
CC1Oc2ccc(NC(=O)c3cccc(F)c3)cc2CN(Cc2ccc3c(c2)OCO3)C1=O (stereo not drawn)	HEK cytotox 39.8µM, NIH3T3 tox inconclusive
COc1ccc(NC(=O)Cn2c(N3CCc4ccccc4C3)nc(C)cc2=O)cc1Cl	HEK cytotox 40µM, NIH3T3 tox 35µM
COCC(=O)NC1CCCc2c1[nH]c1ccc(F)cc21 (stereo not drawn)	HEK cytotox inconclusive
O=C(c1ccc2c(c1)OCO2)N1C[C@@H]2C[C@H](C1)c1ccc(-c3cccc(C(F)(F)F)c3)c(=O)n1C2	none
Fc1ccccc1OCC1CCCN(c2nccc(-c3cccnc3)n2)C1 (stereo not drawn)	HEK cytotox inconclusive, NIH3T3 tox 79µM
Cc1cc(Cn2cc3c4c(cccc42)[C@H](CC(C)C)N[C@H](C(=O)NC2CCCC2)C3)no1	HEK cytotox 39.8µM, NIH3T3 tox 31.6µM
CCc1nc2c(c(-c3ccc(Cl)cc3)n1)CN(Cc1ccccc1)CC2	HEK cytotox 17.8µM, NIH3T3 tox 10µM
O=C(Cc1cccc(Cl)c1)NC1CCN(Cc2cccc(-c3cccs3)c2)CC1	HEK cytotox 22.4µM, NIH3T3 tox 11.2µM (no result: NPR1 antag, Luciferase inh)
C[C@@H]1C(=O)O[C@H]2[C@H]1CC[C@@]1(C)Cc3sc(NC(=O)CCC(=O)O)nc3[C@@H](C)[C@H]21	Luciferase inh inconclusive
O=C(NCC(F)(F)F)C1CCCCN1Cc1ccc(-c2ccsc2)cc1 (stereo not drawn)	HEK cytotox inconclusive (no result: NPR1 antag, Luciferase inh)
O=C(NC1CCN(c2ccc3nnc(-c4ccccc4)n3n2)CC1)c1cccc(C(F)(F)F)c1	none (no result: NPR1 antag, Luciferase inh)
O=C(c1ccccc1)N1CCC2(CC1)CC(N(Cc1ccc(F)cc1)C1CC1)CCO2 (stereo not drawn)	HEK cytotox 45µM, NIH3T3 tox inconclusive
